From PubChem BioAssay (NCI)
Several values for one entry are separate records, joined by “and”; a condition that tells them apart may be missing. Identical values can stand only once. This is part of a sample that, as a whole, favours compounds with a hit. Of some 79,000 tested, about 15% had one in any assay. Unmarked numbers belong to inactive results. Activity calls are given as the source filed them. No stated cut-off is given here; in the data, active means growth inhibition above about 70%; inactive means the rest.

What was measured:
[1] = NCI Yeast Anticancer Drug Screen. Data for the rad50 strain (AID 155);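 further: 0% = growth of vehicle-only cultures of the same strain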; conditions: S. cerevisiae rad50 strain growth inhibition, stronger effect = higher value; at 50.0 µM unless noted
In short: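 Genetically altered yeast (DNA repair pathway); compound treatment; growth inhibition vs vehicle ctrl.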

[2] = NCI Yeast Anticancer Drug Screen. Data for the mec2-1 strain (AID 157); conditions: S. cerevisiae mec2-1 strain, stronger effect = higher value; at 50.0 µM unless noted
In short: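 Vehicle-treated cultures served as reference for growth inhibition of compound-exposed mec2-1 yeast.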

[3] = NCI Yeast Anticancer Drug Screen. Data for the sgs1 mgt1 strain (AID 161);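 further: 0% = growth of cultures given vehicle only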; conditions: S. cerevisiae sgs1 mgt1 strain, stronger effect = higher value; at 50.0 µM unless noted
In short: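 Inhibition of yeast growth, normalised to vehicle-treated controls, is reported for a strain bearing genetic alterations in DNA damage repair.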

[4] = NCI Yeast Anticancer Drug Screen. Data for the cln2 rad14 strain (AID 165);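 further: 0% = growth equal to vehicle treated cultures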; conditions: S. cerevisiae cln2 rad14 strain, stronger effect = higher value; at 50.0 µM unless noted
In short: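 Each compound was tested on cln2 rad14 yeast. Inhibition of growth was calculated against vehicle-exposed controls.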

[5] = NCI Yeast Anticancer Drug Screen. Data for the bub3 strain (AID 167); conditions: S. cerevisiae bub3 mutant strain, stronger effect = higher value; at 50.0 µM unless noted
In short: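 Yeast carrying a defined mutation is treated with each compound, and growth is compared with that of vehicle-exposed cells to give inhibition.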

[6] = NCI Yeast Anticancer Drug Screen. Data for the mlh1 rad18 strain (AID 175); conditions: S. cerevisiae mlh1 rad18 strain growth inhibition, stronger effect = higher value; at 50.0 µM unless noted
In short: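 Vehicle-treated cultures served as the reference for growth inhibition in a yeast strain carrying DNA damage repair alterations exposed to each compound.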

Compound	growth inhibition [1]	growth inhibition [2]	growth inhibition [3]	growth inhibition [4]	growth inhibition [5]	growth inhibition [6]
COc1ccc(Cl)cc1NC(=O)Oc1ccc(NC(C)=O)cc1	3.2%	-0.6%	-1.15%	-1.3%	11%	4.25%
CCc1ccc2c(c1)C(O)(C#Cc1ccccc1)c1cc(CC)ccc1C2(O)C#Cc1ccccc1 (stereo not drawn)	37.5%	25.2%	45.5%	22.9%	-4.8%	32.7%
Cc1cc(C(=O)C(C#N)=Nc2ccc(N(C)C)cc2)c(CN2C(=O)c3ccccc3C2=O)c(=O)n1C	22.9%	-12.1%	19.3%	-28.1%	-6.15%	5.95%
COC(=O)[C@]1(C)CCCC2(C)C1CC[C@H]1C=C(C)[C@H]3CCC12C3 (stereo partly drawn)	14%	12.2%	-25.1%	6.7%	-1.25%	15.7%
O=C1NC(N/N=C\C(O)C(O)C(O)C(O)CO)=N/C1=C/c1ccc(Cl)cc1 (stereo not drawn)	28.1% and 32%	8.95% and 15.7%	1.45% and 10.8%	-0.6% and 13.4%	-0.2% and 6.45%	10.6% and 9.2%
CCCCC(NC(=O)C(C)NC(=O)OCc1ccccc1)C(=O)O (stereo not drawn)	2%	6.3%	3.4%	4.75%	12.8%	-9.6%
COc1nc(NC2OC(CO)C(O)C(O)C2O)c(C(=O)CCl)c(=O)n1C (stereo not drawn)	3.9%	4.2%	-15.8%	-7.45%	-3.4%	4.05%
O=S(=O)(O)c1ccc(N=Nc2ccc(O)cc2)cc1	-15.8% and 28.8%	-27.9% and -10.4%	-10.1%	-53.9%	3.7%	-17.4% and 8.65%
CC#CC#C/C(=C/C=CC(=O)OC)SC	1.95%	-18.9%	13.7%	12.3%	6.6%	-38.2%
NCCNc1ccccc1	-32.9%	-62%	-42.2%	6.6%	-20.4%	-22.9%
CNS(=O)(=O)c1ccc(C)c(C)c1	-0.5%	-13.9%	4.4%	-10.7%	23.1%	12.7%
O=C1C=C(c2ccccc2)C(c2ccccc2)C(c2ccccc2)C1 (stereo not drawn)	1.4%	21%	16.4%	-5.35%	3.85%	-3.1%
CCC(CN)C(F)(F)C(F)(F)C(F)(F)F (stereo not drawn)	4.65%	-12.2%	-5.45%	2.7%	8.3%	6.05%
Cc1ccc(Nc2ccc(C)cc2[N+](=O)[O-])cc1	18.3%	-2.25%	32.9%	15.1%	31.6%	17.6%
CCC(/C=C/c1ccc(C)cc1)=N\NC(=O)c1ccccc1	-0.25%	-2.3%	-1.1%	19.2%	3.35%	3.05%
CN(C)c1nc(S(C)(=O)=O)nc2nc(Cl)[nH]c12	6.2%	-13.6%	-0.85%	-7.1%	3.65%	-9.8%
COc1cc2c(cc1OC)C1Cc3ccccc3CCN1CC2 (stereo not drawn)	-23.4%	-7.1%	-16.8%	-23.8%	-9.95%	-19.4%
CN(C)c1ccc(/C=C(\C#N)c2ccc(F)cc2)cc1	-2.65%	-1.8%	3.05%	-26.6%	-6.75%	-17.8%
CN(CCOC(=O)Nc1ccccc1)N=O	9.35%	-9.35%	0.75%	-15.4%	7.7%	-3%

Compound	growth inhibition [1]	growth inhibition [2]	growth inhibition [3]	growth inhibition [4]	growth inhibition [5]	growth inhibition [6]
CCOC(=O)c1c(-c2ccccc2)csc1NS(=O)(=O)c1ccc(C)cc1	81.8% (active)	78.2% (active)	87% (active)	82.3% (active)	81.8% (active)	90.6% (active)
COc1cc(C2c3cc4c(c(OC)c3CC3COC(=O)[C@@H]32)OCO4)cc(OC)c1O (stereo partly drawn)	85.9% (active)	86.2% (active)	80.5% (active)	76.3% (active)	82.8% (active)	87.7% (active)
CC(=O)C(C)(CCN(C)C)c1ccccc1 (stereo not drawn)	6.5%	4.4%	7.45%	-10.3%	6.55%	12.8%
CCCCCCCCCCCCCCCCC(C(=O)O)C(O)(CC(=O)O)C(=O)O (stereo not drawn)	2.8% and 41.7%	-14.7% and 16.6%	14.5% and 43.4%	-10.7% and 16.6%	-7.9% and 33.4%	7.25% and 31.6%
CN(C)c1ccc(/[N+]([O-])=N/N2C(=O)c3ccccc3C2=O)cc1	-25.1%	-24.4%	-20.9%	-52%	-22.9%	-25.5%
Cc1c2cc[n+](C)c(C)c2cc2c1[nH]c1ccccc12	64.8%	19.8%	34.1%	12.8%	22.4%	37.8%
CCCOC(=O)N(C)c1ccccc1	17.8%	-10.3%	2.95%	-32.3%	-22.6%	-2.1%
Nc1ncnc2c1nc(Cl)n2C1OC2COP(=O)(O)OC2C1O (stereo not drawn)	-15.9% and -13.3%	-8.05% and 3.45%	-20.7% and -0.55%	-9.25% and -40.8%	-27.1% and -41.8%	-13.8% and -10.6%
CCOc1cc2c(cc1C(C)c1ccc(O)cc1)OCO2 (stereo not drawn)	99.5% (active)	99.7% (active)	99.7% (active)	99.7% (active)	99.5% (active)	99.5% (active)
Cc1ccc(S(=O)(=O)Oc2ccc(Cl)c(C)c2)cc1	39.5% and -16.1%	6% and -11.8%	35.4% and -25.1%	14.1% and -74.5%	38.9% and 14.8%	17.8% and 5.1%
CC1=CC(C)(C)N(C)C(N)=N1	-4.45%	-3.1%	-5.3%	-43.2%	-2.65%	-1.75%
CCCC(=O)n1ccc2ccccc21	-14.8%	-37.6%	7.45%	13.4%	-12.9%	1.6%
CC(=O)Oc1ccccc1C(=O)N(N)CCSc1ccc(Cl)cc1	-0.45%	1.15%	11.2%	-32.2%	-12.5%	-1%
CCC(C)C(O)C(C)C (stereo not drawn)	11.3%	-18.1%	-15.6%	13.6%	-4.6%	21.8%
CC1=C(C(=O)Nc2ccccc2)C(c2ccccc2Cl)C(C(=O)Nc2ccccc2)=C(C)N1	14.8%	-0.35%	-6.25%	14.4%	-11.7%	6.65%
COc1ccc2nc3cc([N+](=O)[O-])ccc3c(NCCCN(CCO)CCO)c2c1	-6.7%	-1.75%	6.9%	1.75%	7.75%	2.6%
CCC(C)C(C#N)(CCN(CC)CC)c1ccccc1 (stereo not drawn)	15.2%	12.6%	28.4%	7.3%	32.9%	14.5%
CC(C)(CO)C(O)C(=O)NN (stereo not drawn)	-2.8%	2.95%	8.6%	-6.25%	-3.9%	3.25%
CS(=O)(=O)c1ncc(Br)cn1	15.6%	-6.85%	5.45%	17.1%	6.4%	7.75%
